Results taken from the supplement of paper PMC6555819.

Key:
Experiment in all cases: PBM binding z-score (relative to random genomic background probes); higher = stronger binding; sequences stand for … in GC…GCGATTGACAGCGTAGAATGAAGG
[1] = system: LXRa:RXRa (NR concentration 270 nM, RXRa partner concentration 90 nM)
Method in brief: (§1)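 Binding z-scores take random background probes as their reference. They come from custom Agilent 4×180K protein-binding microarrays incubated 1 h with ligand-free nuclear receptor dimers, with antibodies against each partner (one per run) detecting binding. Scanned fluorescence was regression-normalized.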

[2] = system: LXRa homodimer (NR concentration 270 nM)
Method in brief: as §1

[3] = system: LXRb homodimer (NR concentration 270 nM)
Method in brief: as §1

[4] = system: PPARa:RXRa (NR concentration 270 nM, RXRa partner concentration 90 nM)
Method in brief: as §1

[5] = system: PPARg:RXRa (NR concentration 180 nM, RXRa partner concentration 90 nM)
Method in brief: as §1

[6] = system: PPARg:RXRa 270nM:90nM, anti-RXR (NR concentration 270 nM, RXRa partner concentration 90 nM)
Method in brief: as §1

[7] = system: PPARg:RXRa 30nM:10nM, anti-RXR (NR concentration 30 nM, RXRa partner concentration 10 nM)
Method in brief: as §1

[8] = system: PPARg:RXRa 90nM:30nM, anti-RXR (NR concentration 90 nM, RXRa partner concentration 30 nM)
Method in brief: as §1

[9] = system: PPARg:RXRa DBDmut IVT, anti-RXR (DBD mutation: RXRa K156A/R161A, NR concentration 270 nM, RXRa partner concentration 90 nM)
Method in brief: as §1

[10] = system: PPARg:RXRa IVT, anti-PPARg (NR concentration 270 nM, RXRa partner concentration 90 nM)
Method in brief: as §1

[11] = system: PPARg DBDmut:RXRa IVT, anti-PPARg (DBD mutation: PPARg1 K132A/R137A, NR concentration 270 nM, RXRa partner concentration 90 nM)
Method in brief: as §1

[12] = system: PPARg DBDmut IVT, anti-PPARg (DBD mutation: PPARg1 K132A/R137A, NR concentration 270 nM)
Method in brief: as §1

[13] = system: PPARg homodimer (NR concentration 180 nM)
Method in brief: as §1

[14] = system: PXR:RXRa (NR concentration 270 nM, RXRa partner concentration 90 nM)
Method in brief: as §1

[15] = system: PXR homodimer (NR concentration 270 nM)
Method in brief: as §1

[16] = system: RARa:RXR (NR concentration 270 nM, RXRa partner concentration 90 nM)
Method in brief: as §1

[17] = system: RARa homodimer (NR concentration 270 nM)
Method in brief: as §1

[18] = system: RARb:RXRa (NR concentration 270 nM, RXRa partner concentration 90 nM)
Method in brief: as §1

[19] = system: RARb homodimer (NR concentration 270 nM)
Method in brief: as §1

Sequence	PBM binding z-score [1]	PBM binding z-score [2]	PBM binding z-score [3]	PBM binding z-score [4]	PBM binding z-score [5]	PBM binding z-score [6]	PBM binding z-score [7]	PBM binding z-score [8]	PBM binding z-score [9]	PBM binding z-score [10]	PBM binding z-score [11]	PBM binding z-score [12]	PBM binding z-score [13]	PBM binding z-score [14]	PBM binding z-score [15]	PBM binding z-score [16]	PBM binding z-score [17]	PBM binding z-score [18]	PBM binding z-score [19]
ACTTAAGGGTCAACGAGGTTATAGCACGCGTATA	6.42	1.86	1.21	6.46	7.09	6.95	3.18	5.51	3.78	4.06	2.52	3.33	4.43	6.26	6	6.74	2.01	5.29	4.31
GATACAGGGTCAAGGTCAGAGTACGCGTATTGAT	5	1.48	0.776		7.68	6.67	4.07	5.8	2.93	5.18	1.47	0.678	2.96	5.08	1.84	5.53	2.12	5.11	5.14
CCAGACAGGTGAGAAGGTAACTCAGCCTCGATTA	0.435	0.0228	-0.0173		0.522	0.838	0.0404	0.628	1	0.964	-0.28	-0.249	1.03	0.228	0.138	0.486	0.698	0.666	0.841
GCTAGTTGGTCAGTAAAATGTCACACACCGGTCG	0.173	-0.0317	-0.257		0.556	-0.103	-0.158	0.223	0.762	0.672	0.0763	-0.339	1.21	-0.0576	0.0723	0.0348	0.262	0.995	1.43
TGTATGAGGTTAAAGATCAGGGAACGTGGCGTCG	3.09	0.262	1.41		4.1	5.21	3	4.93	0.702	1.99	0.959	0.628	1.78	2.38	0.249	3.55	1.35	2.49	1.35
ATCGAAAGGTCGACGCGGTGAGTATACACCGTTT	3.4	-0.127	0.391		2.07	2.54	0.887	1.8	-0.0451	1.36	0.788	0.177	1.39	2.07	-0.368	3	0.192	3.72	2.45
AGTCAAAGTTTATCTAGGTAACGTAAGATATGCT	0.263	0.141	-0.331		2.44	2.51	0.904	1.95	2.68	4.84	1.23	1.54	-0.0246	0.694	0.675	0.503	0.429	1.93	0.612
AGTCAAAGTGCATCTAGGTAACGTAAGATATGCT	0.188	-0.289	-0.415		2	2.08	0.727	1.47	0.592	2.46	0.878	0.653	0.197	0.516	0.154	0.595	-0.00454	1.53	0.456
CGAACTAGGTCATCCAGGACCGTGAATACATTGA	2.19	0.428	-0.349		7.13	6.1	3.53	5.78	8.24	8.09	1.32	0.732	1.83	1.34	-0.0905	1.84	0.294	3.6	2.57
CCTAGTTGTTCAGGAGGTCACACACCGGATATGA	4.36	3.87	1.61		2.04	2.98	1.11	1.87	0.958	2.97	1.15	0.86	3.91	4.18	2.15	4.4	2.25	3.62	4.15
CCTTACGGGTAACGAGGTTATAGCACGACGAGCG	0.424	-0.553	-0.211		1.49	1.14	0.156	0.641	1.07	1.82	-0.344	-1.05	0.604	0.822	0.153	1.3	0.476	0.589	0.484
AATACAGGGTCATCGTACGCCAGAGTACGCACAG	6.21	2.87	1.54		7.02	6.25	2.92	5.21	2.92	4.44	3.9	1.45	3.42	4.53	0.995	5.47	1.81	4.45	3.46
AAAACAGGGTCATCGTAGGCCAGAGTACGCACAG	6.26	0.569	1.32		7.65	6.86	4.1	5.89	4.38	5.24	4.19	2.83	6.6	5.51	0.625	5.95	0.959	4.44	3.68
CGAACGAGGTCATGAGTTGATAGCAAATGCCGAT	5.51	0.616	0.023		7.55	6.94	4.16	5.98	5.48	6.46	1.73	1.44	2.84	5.17	0.602	5.48	0.273	5.23	3.94
